Hit rate of the full screen: of about 3,400 compounds, about 160 (4.7%) were called active.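 How the source made its calls: active means fitted curve reaches 30% activation at a concentration no higher than the top valid tested dose, luminescence rising; inconclusive means no clear call, values can overlap the other calls; inactive means signal moving opposite to the expected increase, plus the rest.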 The list is a sample of the results. Entries with a potency or affinity are not part of this list.
Experiment: Wnt/beta-catenin signaling activators, dose response, cell-based, iPS-derived NPC, luciferase, Wnt3a, cherry-pick (AID 1053144);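 further: Wnt3a stimulus is conditioned medium from Wnt3a-transfected mouse L cells at 5% in well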
Conditions: NPC TCF/LEF luciferase reporter, Wnt3a EC25, 24 h; series mostly up to 26 µM

activation, inactive:
COc1cccc(C(=O)NC2=NCCS2)c1
Cc1ccc(C(=O)NC2=NCCS2)cc1
Cc1cnc(C(=O)Nc2nnc(C(C)C)s2)cn1
CCOC(=O)C1(NC(=O)C2(NC(=O)CN3C(=O)c4ccccc4C3=O)CCCC2)CCCC1
O=c1c2ccccc2c(=O)n(-c2ccccc2)n1-c1ccccc1
Cc1cccc(/C(N)=N/OC(=O)c2ccncc2)c1
Cc1cccc(/C(N)=N/OC(=O)c2cccs2)c1
CC(Sc1nncn1C)C(=O)Nc1ccc(N2CCCCC2)cc1 (stereo not given)
O=C1c2ccccc2C(Nc2ccccc2)N1c1ccc(Cl)cn1 (stereo not given)
COc1n[nH]c(C(=O)Nc2nc3ccccc3s2)c1[N+](=O)[O-]
CN(C)S(=O)(=O)c1ccc(C(=O)NCCOc2ccccc2)cc1
Cc1ccc(C(=O)CC(SCC(=O)O)c2ccc([N+](=O)[O-])cc2)cc1 (stereo not given)
Cc1cc(C(=O)COC(=O)c2ccc(N)c([N+](=O)[O-])c2)c(C)n1Cc1ccc2c(c1)OCO2
Cc1ccc2nc(NC(=O)c3ccc(Cl)s3)sc2c1
Nc1nc(Nc2ccccc2)sc1C(=O)c1ccccc1
Brc1ccc(-c2cn3ccccc3n2)cc1
O=C(Nc1ccc(Cl)cc1)c1ccc(-c2ccccn2)s1
O=C(NCc1ccccn1)Nc1cccc(Cl)c1
C(=N\NCc1ccccc1)/c1ccc2ncccc2c1
CN(C)c1ccc(N=Nc2cccc(F)c2)cc1
CC(C)(CNC(=O)c1cccc(S(=O)(=O)N2CCCCC2)c1)N1CCOCC1
Cc1ccc(CNC(=O)COC(=O)C2CCN(S(=O)(=O)c3cccs3)CC2)cc1
Oc1[nH]c2ccccc2c1N=Nc1ccccc1
O=C(N=Nc1c(O)[nH]c2ccccc12)c1ccc2c(c1)OCO2
CCCCCn1c(CN2CCN(C(=O)c3ccco3)CC2)nc2c1c(=O)n(C)c(=O)n2C
O=C(CSc1nnc2ccccn12)c1ccc(Cl)cc1
Cc1nnc(SCC(=O)c2ccc(Cl)cc2)n(N)c1=O
CCCCN(CC)C(=O)c1cc2cc3ccc(OC)cc3nc2o1
Cc1ccc2nc(-c3ccc(NS(=O)(=O)c4ccc(F)c(F)c4)cc3)sc2c1
Cc1ccc2nc(-c3ccc(NC(=O)CSc4nc(N)cc(=O)[nH]4)cc3)sc2c1
CC1=CCC(C(=O)O)C(C(=O)Nc2ccc(-c3nc4ccc(C)cc4s3)cc2)C1 (stereo not given)
Cc1ccc2nc(-c3ccc(NC(=O)COCC(=O)O)cc3)sc2c1
Cc1cc(C)cc(N(CC(=O)Nc2ccc(-c3nc4ccc(C)cc4s3)cc2)S(C)(=O)=O)c1
Cc1ccc(C2(C)NC(=O)N(CC(=O)Nc3ccc(-c4nc5ccc(C)cc5s4)cc3)C2=O)cc1 (stereo not given)
Cc1ccc(C)c(-n2ccnc2SCC(=O)Nc2cccc(S(=O)(=O)NC3=NCCC3)c2)c1
CCC(=O)Nc1c(C(=O)Nc2ccc3c(c2)OCCO3)oc2ccccc12
N=c1cc(C2(O)CCCCC2)n2c(nc3ccccc32)s1
Cc1ccnc(NC(=O)C2CC(=O)N(c3ccc4c(c3)OCCO4)C2)c1 (stereo not given)
c1ccc(-c2nnc(-c3ccccn3)nn2)nc1
CCC(=O)Nc1cc(C(=O)OCC(=O)c2ccccc2)ccc1C
COC(=O)[C@H](CCSC)NC(=O)c1cccnc1SC
O=C(CCN1C(=O)C2CCCCC2C1=O)Nc1nc2c(F)cc(F)cc2s1 (stereo not given)
CN(c1ccc(C(=O)NCCSC(C)(C)C)cc1)S(=O)(=O)c1ccccc1
Cc1ccc(C)c(OCc2nc3ccccc3[nH]2)c1
COc1cccc(NC(=O)n2ncc3c(C)cccc32)c1
COc1ccc(NC(=O)N2CCCc3ccccc32)cc1
O=C(Cc1noc2ccccc12)Nc1ccccn1
Cc1nc(C(C)NC(=O)CCc2nnc(CCCc3ccccc3)o2)c(C)s1 (stereo not given)
c1ccc2nc(SCc3cn4ccccc4n3)cnc2c1
CC(=O)Nc1ccc(-c2nc3ccccc3o2)cc1
CC(=O)Nc1ccc2oc(-c3ccccc3)nc2c1
O=C(N/N=C/c1ccc(F)cc1)c1ccccc1
Cc1ccc(NC(=O)COc2ccc3c(c2)OCO3)c(Cl)c1
COc1ccc(C(=O)Cc2ccc3c(c2)OCO3)c(O)c1
Cc1ccc(/C=N/NC(=O)c2cccs2)cc1[N+](=O)[O-]
COc1ccc(/C=N/Nc2ccc([N+](=O)[O-])cc2)cc1O
Cc1c(C(=O)OCC(=O)NCC2CCCO2)cccc1[N+](=O)[O-] (stereo not given)
Cc1cc(-c2nnc(-c3cccc(Cl)c3)o2)no1
COc1ccc(/C=C/C(=O)c2ccccc2)c(OC)c1
O=C(/C=C/c1ccc(O)cc1)c1ccccc1
O=S(=O)(c1ccccc1)n1ccc(-c2cnc(-c3ccccc3)s2)n1
O=C(Nc1ccc(F)c(Cl)c1)c1cc(-c2ccco2)on1
COc1ccc(NC(=O)c2cc(-c3ccco3)on2)cc1
CC(C)c1cc(C(=O)NCCc2ccccc2)no1
O=C(Nc1cccnc1Cl)c1cc(-c2ccco2)on1
Cc1ccc(NC(=O)/C=C/c2ccc3c(c2)OCO3)nc1
COc1ccc(CNC(=O)Nc2cccc(C)c2)cc1
Cc1ccc(SCC(=O)NC(=O)NCCC(C)C)c(C)c1
Cc1ccc(OCC(=O)Nc2ccc(Cl)cc2)c([N+](=O)[O-])n1
Cc1ccc(C(=O)CCC2CCCCC2=O)cc1 (stereo not given)
Cc1ccc2nc(-c3cccc(NC(=O)c4ccc5c(c4)OCCO5)c3)oc2c1
CCC(=O)Nc1cccc(-c2nc3ccc(C)cc3o2)c1
O=[N+]([O-])c1ccccc1N/N=C1\CCc2ccccc21
O=C(NCc1nnc(SCC(=O)N2CCCc3ccccc32)o1)c1c(F)cccc1Cl
COc1ccc(N=Cc2c(O)[nH]c3ccccc23)cc1
